Source: PubChem BioAssay (National Center for Advancing Translational Sciences (NCATS))
This is a sample that favours compounds with a hit; in the whole collection about 19% have one here.
IL1B secr inh: inhibitors of inflammasome signaling (IL-1 beta secretion); THP-1 LPS/ATP IL-1B secretion, AlphaLISA, 16 h; stronger effect = lower value; activity change, % at 57.5 µM; 360,000 tested, 4.7% active; in the data active = activity change below about -50%; inconclusive = mostly about -30% to -49%
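Secreted IL-1B measured by AlphaLISA bead assay after 16 h compound exposure of THP-1 cells; compounds (final up to 57.5 uM) added 1 h before LPS (250 ng/mL) and ATP (1.25 mM) stimulation; lower signal means less secretion.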
HepG2 tox: counter-screen for TGF-b inhibitors: cytotoxicity in HepG2 cells; HepG2 CAGA-GFP viability, ATP luminescence, 18 h; Potency, µM (titrated, usually from 46.1 µM), hits mostly cytotoxic; 410,000 tested, 0.76% active; AID 588856
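CellTiter-Glo luminescence gave cytotoxicity after 18 hours at 37 degrees C. The cells were HepG2 CAGA-GFP in 1% FBS DMEM, stimulated with 500 pg/mL TGF-beta after compound addition. %Activity was normalised to no-cell wells (complete cell-killing) and DMSO (no toxicity), and curves were fitted and classified.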
DT40 TDP1 no CPT: qHTS for Inhibitors of human tyrosyl-DNA phosphodiesterase 1 (TDP1): qHTS in cells in absence of CPT; DT40 Tdp1-/- hTDP1 cells, no CPT, ATP luminescence, 48 h; Potency, µM (series often up to 46.2 µM), actives largely listed as inhibitors; 420,000 tested, 15% active; AID 686978, 2013; note: nearly all actives have a fitted effect of over 55% in size
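Chicken DT40 Tdp1-/- cells complemented with human TDP1, screened without camptothecin (DMSO vehicle only), 400 cells/well. Compounds pin-transferred, cells incubated at 37 °C for at least 48 hr. Growth read as ATP-dependent luminescence (CellTiter-Glo, 30 min at RT).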
TDP1 block: blocks human tyrosyl-DNA phosphodiesterase 1; recombinant TDP1, AlphaScreen DNA substrate cleavage; 350,000 tested, 0.28% active; Q9NUW8; Potency, µM (series often up to 130 µM), actives largely listed as inhibitors; note: nearly all actives have a fitted effect of over 40% in size
Target sequence (Q9NUW8 whole entry, looked up): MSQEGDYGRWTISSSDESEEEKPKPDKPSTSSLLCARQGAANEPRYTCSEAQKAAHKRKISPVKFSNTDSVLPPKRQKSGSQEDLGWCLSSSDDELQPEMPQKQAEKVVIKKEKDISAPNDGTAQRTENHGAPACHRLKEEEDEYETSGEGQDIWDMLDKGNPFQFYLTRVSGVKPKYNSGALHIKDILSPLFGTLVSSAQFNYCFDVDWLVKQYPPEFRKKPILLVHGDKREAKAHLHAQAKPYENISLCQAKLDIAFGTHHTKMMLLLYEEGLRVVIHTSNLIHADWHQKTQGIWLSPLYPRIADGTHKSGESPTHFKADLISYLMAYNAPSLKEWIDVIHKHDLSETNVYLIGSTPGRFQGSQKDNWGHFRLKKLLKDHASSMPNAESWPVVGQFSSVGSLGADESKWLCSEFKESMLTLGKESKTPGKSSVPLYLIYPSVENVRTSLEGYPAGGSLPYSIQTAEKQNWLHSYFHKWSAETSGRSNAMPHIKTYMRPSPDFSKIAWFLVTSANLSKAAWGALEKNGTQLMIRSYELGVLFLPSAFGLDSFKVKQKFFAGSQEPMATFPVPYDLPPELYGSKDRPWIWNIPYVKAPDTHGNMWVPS
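E. coli-derived human Tdp1, 1 nM final. Cpd preinc 15 min RT; substrate 15 nM final, 5 min RT; AS bead mix 10 ug/ml final, 10 min RT. Signal loss = tyrosine-FITC cleavage. No-enzyme wells = max signal.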
TGFb SMAD3 inh: TGF-b pathway inhibition. Potency, µM (doses to about 46.1 µM), hits mostly inhibitors. HepG2 CAGA-GFP TGF-b/SMAD3 reporter, GFP fluorescence, 18 h; TGF-beta stimulated, 500 pg/mL final. 410,000 tested, 1.2% active. AID 588855; note: nearly all actives have a fitted effect of over 65% in size
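Cell-based qHTS in HEPG2 carrying a CAGA-GFP Smad reporter; compounds added before 500 pg/mL final TGF-beta, 18 h incubation at 37 degrees C, GFP fluorescence quantified per cell by imaging cytometry.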
TDP1 cell CPT: growth inhibition of DT40 Tdp1-/-;hTDP1 cells with camptothecin (screen for TDP1 inhibitors); chicken DT40 Tdp1-/-;hTDP1 cells + 20 nM CPT, ATP luminescence, 48 h; Potency, µM (doses to about 46.2 µM), actives largely listed as inhibitors; 420,000 tested, 12% active; note: nearly all actives have a fitted effect of over 55% in size
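Cell growth measured by CellTiter-Glo luminescence after a minimum 48 h, 37 C compound exposure with 20 nM CPT in Tdp1-knockout DT40 cells stably expressing hTDP1, seeded 400/well; qHTS titration format.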
Hits are given with their value; i = inactive; ? = inconclusive; nt = no result shown; [ ] = another dose, or the depositor's remark. Unless noted, calls come from the whole dose curve; as a rule, active = well fitted curve in the direction sought with a large enough effect; inconclusive = small, poorly fitted or top-dose-only effect, or another doubt; inactive = no such curve, though single readings can be large; an effect the other way counts as inactive or inconclusive.

SMILES | IL1B secr inh | HepG2 tox | DT40 TDP1 no CPT | TDP1 block | TGFb SMAD3 inh | TDP1 cell CPT
COc1ccc(OC)c(-c2cc(C(=O)NCc3cccs3)no2)c1 | i | i | ? | i | ? | 20.6µM
O=C(NC1CC1)C1CCN(c2ncnc3c2sc2cccc(F)c23)CC1 | i | i | 16µM | i | i | 23µM
COCC(=O)N1CCC2(CCCN(Cc3ccc(C#N)cc3)C2)CC1 | nt | nt | i | nt | nt | i
COc1ccc(CCNC(=O)c2cc(=O)c3cc(C)ccc3o2)cc1OC | i | i | 21µM | nt | i | ?
CCC(C)(C)n1nnnc1C(c1cc(OC)ccc1OC)N1CCN(Cc2ccccc2)CC1 (configuration not stated) | i | i | ? | i | i | ?
COc1ccccc1N1CCN(C(=O)c2cnn(-c3ccc(C)c(C)c3)c2C2CCN(C(=O)OC(C)(C)C)CC2)CC1 | nt | i | 21µM | i | i | 21µM
COc1ccc(CN(C)C(=O)c2oc3ccccc3c2CSC)cc1F | i | i | 20.6µM | i | i | 23.1µM
COc1ccc(CC(=O)NCCc2csc(-c3cccc(F)c3)n2)cc1OC | nt | i | ? | i | i | i
CC(=O)c1c(C)[nH]c(C(=O)CSc2nnc(-c3ccccc3)n2Cc2ccc3c(c2)OCO3)c1C | i | i | ? | i | i | ?
O=C(NCCCO)c1cc([N+](=O)[O-])cc2c1C=Cc1ccccc1O2 | i | i | ? | i | i | ?
Cc1ccc(S(=O)(=O)n2nc(-c3ccccc3)nc2NCc2ccc(Cl)cc2)cc1 | nt | i | ? | i | i | ?
Cc1cc(C)nc(Nc2nc(C(N)Cc3ccc(F)cc3)cs2)n1 (configuration not stated) | i | 13µM | 21µM | nt | ? | 15µM
COc1cc(-c2noc(CCC(=O)Nc3cc(C)ccc3C)n2)cc(OC)c1OC | nt | i | 12µM | i | ? | 18µM
COc1ccc(C(CCNC(C)c2ccccc2)c2ccc(F)cc2)cc1 (configuration not stated) | -50 | i | 7.3µM | i | 13µM | 7.3µM
Cc1ccc(-c2nnc(Nc3ccc(CC(N)=O)cc3)c3ccccc23)cc1 | ? | i | i | i | 13µM | i
Cc1ccc(S(=O)(=O)c2nc(-c3ccc(Cl)cc3)oc2N2CCCCCC2)cc1 | nt | i | ? | i | i | ?
CCc1nc2ccc(C(=O)N3CCN(S(=O)(=O)CC)CC3)cn2c1N(CCC(C)C)CCN(C)C | i | i | i | nt | i | i
CCC(C)(C)c1nnc(NC(=O)C2CCN(C(=O)c3ccco3)CC2)s1 | i | i | ? | nt | i | 21µM
CC(C)C[C@H](NC(=O)c1nc[nH]c1C(=O)NC1CCN(C(=O)OC(C)(C)C)CC1)C(=O)OC(C)(C)C | i | i | 18µM | i | ? | ?
COc1cccc(C(=O)Nc2ccccc2)c1 | i | i | i | i | i | i
CSc1ccc(CNC(=O)c2cc3cc(S(=O)(=O)N4CCCCC4)ccc3n2C)cc1 | nt | i | ? | i | i | i
Cc1cc(C)cc(Cn2c3ccc(NC(=S)NCc4ccccc4F)cc3c(=O)n2C)c1 | ? | i | ? | nt | ? | ?
CCc1ccccc1N(C)S(=O)(=O)c1ccc2[nH]cc(C(=O)NCCOC)c(=O)c2c1 | nt | i | ? | i | i | ?
Cc1nn2c(COc3ccc(NC(=O)c4ccccc4Cl)cc3)nnc2c2ccccc12 | ? | i | 23µM | i | i | 18µM
O=C(Cn1cnc2onc(-c3ccc(F)cc3)c2c1=O)N1CCN(c2ccccc2F)CC1 | nt | i | ? | i | i | ?
SMILES | IL1B secr inh | HepG2 tox | DT40 TDP1 no CPT | TDP1 block | TGFb SMAD3 inh | TDP1 cell CPT
O=C(O)Cc1cn(-c2ccccc2)nc1-c1ccc(Cl)cc1 | i | i | ? | i | i | ?
Nc1nc2n[nH]nc2c(=O)[nH]1 | i | i | 7.3µM | i[21 µM] | ? | 7.3µM
COc1cc(Cn2c(=O)sc3ccccc32)ccc1OCCC(C)C | nt | i | ? | i | i | ?
O=C(/C=C/c1ccc(S(=O)(=O)N2CCOCC2)cc1)NC(=S)Nc1ccc(N2CCOCC2)cc1 | -76.5 | i | ? | i | i | i
Fc1ccc(-c2nc3ccccc3c3nc4ccccc4n23)cc1 | i | i | ? | i | i | ?
COc1ccc(CNc2nc3ccccc3n2CCN2CCCCC2)c(OC)c1 | -100 | i | 23µM | i | ? | 18µM
C=CCOn1c(=O)c(-c2cccs2)[n+]([O-])c2ccccc21 | i | i | ? | i | i | 23.1µM
CC(=O)[C@@]1(O)CCC2C3CC[C@H]4C[C@@H](O)CC[C@]4(C)C3CC[C@@]21C (some centres not stated) | i | i | i | i | i | i
CCCN1C(=O)c2[nH]nc(-c3ccccc3)c2C1c1cccc(O)c1 (configuration not stated) | nt | i | 23µM | i | i | 18µM
COc1ccc(S(=O)(=O)N(Cc2ccc(OC)c(OC)c2)Cc2ccco2)cc1 | i | i | 18µM | i | ? | 23µM
C=C(C)Cn1c(CCn2c3ccccc3c3ccccc32)n[nH]c1=S | i | i | 5.8µM | i | ? | 9.2µM
O=C(COC(=O)c1ccccc1O)NCc1ccc2c(c1)OCO2 | i | i | ? | i | i | i
Nc1ccc2c(c1)C(=O)C(=O)c1ccccc1-2 | -121.9 | 3.98µM | 0.92µM | i | ? | 0.651µM
COc1ccc(Nc2cc(C(=O)NCc3ccccc3OC)c3ccccc3n2)cc1 | nt | i | ? | i | i | i
NS(=O)(=O)c1ccc(CCNC(=O)C(=O)NCC2OCCN2S(=O)(=O)c2ccc(Cl)cc2)cc1 (configuration not stated) | i | i | ? | nt | i | 23.1µM
Cc1cc(C)cc(NC(=O)CN2C(=O)c3ccccc3Sc3ncccc32)c1 | nt | i | ? | i | i | ?
CCCN1CNc2c(c(=O)[nH]c(=S)n2CCc2cccc(OC)c2)C1 | nt | nt | ? | i | nt | i
Cc1cc(N=Nc2c(O)c3ccccc3[nH]c2=O)ccc1N=Nc1ccc(C(=O)N(C)C)cc1 | i | i | 7.3µM | nt | 13µM | 10µM
CCSc1nc2ccccc2c(OCc2cc(C(=O)OC)ccc2OC)c1C(=O)OC | nt | i | ? | i | i | 18µM
CCN1CCN(Cc2ccc(NC(=O)c3cc(NC(=O)c4nccnc4N)cc(OC)c3)cc2C(F)(F)F)CC1 | ? | i | ? | i | ? | ?
